# Screening results as filed in PubChem BioAssay.
# Sampled rows, rich in hits. Any-hit rate of the full collection: about 1%.
# sEH inhibitor = soluble epoxide hydrolase (human) inhibition; recombinant human sEH enzymatic activity assay; inhibition, % at 2 µM; 91,000 tested, 0.34% active; AID 707; in the data active = inhibition above about 80%
# MRP1 act = MRP-1 activation | 140,000 tested, 0.61% active | AID 799 | viability increase, % at 10 µM | H69AR cells + doxorubicin, viability rescue, CellTiter-Glo;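 active = viability gain under doxorubicin at or above a set limit, the compound median plus 3 SD, cut at about 4.7% in these data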;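 note: MRP-1 overexpressing cells given doxorubicin 25 µM after compound pretreatment; 18-22 h compound pretreatment then 72 h with doxorubicin before readout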
# SDO1 yeast rescue = sdo1-depleted yeast growth rescue; z-score at 10 µM; AID 817; 140,000 tested, 0.21% active; S. cerevisiae sdo1-depleted JHY4D growth rescue, OD600 30 h; hits give high values; pdr5 snq2 efflux-pump mutant strain;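 active = z-score above 3 at both the 24 hr and the 30 hr optical density reads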
# MRP reversal = reverses drug resistance mediated by MRP. AID 602. 85,000 tested, 0.04% active. differential viability (reversal), % at 10 µM. H69AR cells + 2 uM doxorubicin, CellTiter-Glo, 72 h;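 active = viability drop by adding the cancer drug above about 55%, with treated viability meeting a 40% cutoff, limit read from the data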;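 note: larger differential means the compound sensitizes cells more to doxorubicin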
# sEH act = activators of human soluble epoxide hydrolase; 91,000 tested, 0.04% active; activation, % at 2 µM; purified human sEH enzymatic activity, activator screen; AID 717; P34913; in the data active = activation above about 37%
# Phagocytosis inh = macrophage phagocytosis inhibition; J774A.1 macrophage IgG-bead phagocytosis, imaging; inhibition, % at 5 µM; 110,000 tested, 0.07% active;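 active = inhibition above the mean of the plate negative controls plus 5 SD, cut at about 13% in these data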;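 note: phagocytic index as fraction of beads internalized from green versus red external bead signal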
# sdo1 rescue conf = SDO1-depleted yeast growth rescue confirmation; shares compounds with SDO1 yeast rescue; S. cerevisiae JHY4D (SDO1-depleted) growth rescue, OD600, 30 h; hits give high values; efflux-deficient strain, SNQ2 and PDR5 mutated; OD recovery (no concentration beside the values); 440 tested, 44% active;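 active = yeast growth recovered at 30 hours, either rising with dose fitted slope above 0.001 or with average optical density gain above 0.07, some results past the limit were not filed as active; inactive = growth falling with dose or no effect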
# Numbers stand for hits; i = inactive; nt = not tested or not shown.
SMILES,sEH inhibitor,MRP1 act,SDO1 yeast rescue,MRP reversal,sEH act,Phagocytosis inh,others
CC(Cc1ccccc1)NC(=O)NC(C)Cc1ccccc1 (centres undefined),98,i,i,i,i,i,
Cn1c(=O)cc(SCC(=O)N2CCC3(CC2)OCCO3)c2ccccc21,nt,i,3.4,i,nt,i,sdo1 rescue conf=0.071
Cc1cc2c(C(C)C)c(O)c(O)c(C=O)c2c(O)c1-c1c(C)cc2c(C(C)C)c(O)c(O)c(C=O)c2c1O,nt,i,i,i,nt,nt,
C[C@@H]1C2C[C@@]34COC(=O)C3=CC=C[C@H]4[C@@]13C[C@H](c1ccoc1)O[C@@H]3O2,nt,i,i,nt,nt,nt,
CCCCN1C(=O)/C(=C\c2ccco2)C(=O)N(CCc2ccccc2)C1=O,i,i,10,nt,i,nt,sdo1 rescue conf=i
c1ccc2cc3cc4ccccc4cc3cc2c1,nt,nt,nt,i,nt,nt,
O=C(Nc1cccc(Cl)c1)c1c(O)c2c(n(Cc3ccco3)c1=O)CCCC2,nt,nt,nt,i,nt,nt,
Cc1ccc(CN2C(=O)NC(=O)C3(Cc4c(nc5ccccn5c4=O)N4CCCCCC43)C2=O)cc1 (centres undefined),i,8.8,i,i,i,i,
CC(=O)NC(C)Cc1ccccc1 (centres undefined),i,i,i,i,i,i,
Cc1cccc(N/N=C(\C(N)=O)C2=NC(C)(C)Cc3ccccc32)c1,nt,i,i,nt,nt,i,
O=C(Nc1cccc(Cl)c1)c1c(O)c2c(n(Cc3ccccc3)c1=O)CCCC2,nt,5.6,i,nt,nt,i,
CSC1=NP(=S)(SC)N2CCCC2=C1C#N (centres undefined),i,29,i,i,i,i,
COc1ccc(C)cc1NC(=O)c1c(C)nn(Cc2ccccc2)c1Cl,nt,4.8,i,nt,nt,i,
Cc1c(C(c2ccc(O)cc2)c2c(O)c3ccccc3oc2=O)c(=O)n(-c2ccccc2)n1C (centres undefined),nt,i,3.4,nt,nt,nt,sdo1 rescue conf=i
Cn1c(=O)cc(OCC(=O)N2CCC3(CC2)OCCO3)c2ccccc21,nt,i,i,i,nt,i,
CCC(C)N1C(=O)/C(=C/c2ccc3c(c2)CCN3CCCCl)C(=O)NC1=S (centres undefined),nt,i,i,nt,nt,i,
